Test results taken from PubChem BioAssay (NCATS).
Active and inactive are the calls of the source. A call without a number means that no potency is given here. The call rests on the fitted dose curve; in most records, active means well fitted inhibition curve with a large enough effect; inconclusive means small, poorly fitted or top-dose-only effect; inactive means flat fitted curve, though single readings scatter.
Potency means the concentration at half of the fitted maximal effect.

What follows are compounds tested on Nanoluciferase (engineered Oplophorus gracilirostris luciferase) (assay: Primary Nanoluciferase (NLuc) qHTS assay for identification of artifact compounds. (AID 1845222)). Details: NLuc-conditioned medium, Nano-Glo luminescence, 5 min; series mostly up to 54.1 µM.
How it was run: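 Concentration-response data were obtained by luminescence after 5 min with Nano-Glo substrate at 1:100. The enzyme was diluted S16 NLuc-expressing cell medium, preincubated with compound for 15 min at RT. Curves were fitted with a 4-parameter Hill model.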
For `C=C1CC2C3(C)C=CC(=O)OC(C)(C)C3CC(OC(C)=O)C2(C)C2C(=O)OC(C)C(=O)C12C` (configuration not stated), the Potency was “inactive”.
For `O=C(/C=C/c1ccc(O)cc1)OC[C@@]1(O)C=C[C@@H]2C(C(=O)O)=CO[C@@H](O[C@@H]3O[C@H](CO)[C@@H](O)[C@H](O)[C@H]3O)[C@@H]21`, the Potency was “inactive”.
With `CC(C)C1CCC(CO)=CC1/C=C(\CO)C(=O)OCC1(O)CCC(C(C)C)C2C=C(C(=O)O)COC(=O)C21` (configuration not stated) the Potency was “inactive”.
`CC(=O)OC1CC(=O)C2(C)C3CC4=C(OC(C)CC4=O)OC3(C)CCC2C1(C)C` (configuration not stated) was tested, and the Potency was “inactive”.
`O=C(Cc1ccc(Cl)cc1)Nc1cnccc1C(=O)O` was tested, and the Potency was 9.53 µM (active).
With `COCc1c(O)c(C(=O)O)c(C)c2c1OC(=O)c1c(C)cc(O)c(CO)c1O2` the Potency was “inactive”.
With `NC(Cc1c[nH]c2ccc(O)cc12)C(=O)O` (configuration not stated) the Potency was “inactive”.
